Measured values from PubChem BioAssay.
Active and inactive are the calls of the source.

Assays:
Albumin (Bos taurus) = Albumin (Bos taurus) (UniProt P02769); experiment: compounds binding labelled BSA control protein – biochemical, small-molecule microarray, Alexa647 label, 635/667 nm fluorescence, artefact control for SMM control protein annotation, profiling panel (AID 1118); conditions: BSA-A647 binding, fluorescence 635 nm, higher = more signal;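 further: score merges 667 nm emission intensity and signal-to-noise per printed compound spot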
[1] = probe aXIP binding to arrayed compounds – biochemical, NeuroSMM set, 635/667 nm fluorescence, primary screen (AID 1119); conditions: small-molecule microarray, higher = more signal, called active from +8 up or from −8 down;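 further: probe is the protein aXip251-270 applied at 1 µg/mL to compound-printed slides; binding of probe to printed compounds measured as 667 nm fluorescence plus signal to noise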
[2] = probe aNOTCH3 binding on compound microarray – biochemical, small-molecule microarray, 635/667 nm fluorescence, primary screen (AID 1120); conditions: higher = more signal;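 further: probe is a biotin-tagged antibody raised against NOTCH3 rather than NOTCH3 protein; score merges spot fluorescence near 667 nm with spot signal to noise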
[3] = probe aNOTCH2 binding on compound microarray – biochemical, small-molecule microarray, 635/667 nm fluorescence, primary screen (AID 1121); conditions: higher = more signal;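 further: score merges feature fluorescence read at 667 nm with its signal to noise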
[4] = target: Carbonic anhydrase 2 (Homo sapiens) (UniProt P00918); experiment: compounds binding carbonic anhydrase 2 – biochemical, small-molecule microarray, Alexa647-labelled CAII, profiling panel (AID 1122); conditions: CAII-A647 binding fluorescence, higher = more signal
[5] = COS7 lysate on small-molecule microarray, probe aHis, 635 nm (AID 1123); conditions: COS7 cell lysate, fluorescence, higher = more signal;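 further: z-score combines 667nm fluorescence intensity with signal-to-noise per printed compound spot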
[6] = probe aLAP1 signal on lysate-treated microarray – cell lysate, small-molecule microarray, COS7 lysate, primary screen (AID 1124); conditions: probe aLAP1, fluorescence, higher = more signal;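 further: lysate comes from COS7 cells expressing LAP1 and is applied at 0.3 µg/mL; score merges spot fluorescence near 667 nm with signal-to-noise over triplicate slides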
Sam68 (KHDRBS1) = experiment: compounds binding KHDRBS1 protein – biochemical, small-molecule microarray, 635 nm fluorescence, primary screen (AID 1125); conditions: higher = more signal;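 further: score merges 667 nm channel intensity with signal to noise over triplicate slides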
[7] = system: Chordin-like protein 2 (CHRDL2); experiment: compounds binding chordin-like 2 – biochemical, small-molecule microarray, 635 nm fluorescence, primary screen (AID 1126); conditions: fluorescence 635 nm, higher = more signal;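 further: printed compound slides probed with Chrdl2 protein at 4 µg/mL for 1 h at 4 C; score merges 667 nm emission intensity with signal to noise over three replicate slides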
[8] = target: Concanavalin-A (Canavalia ensiformis) (UniProt P02866); experiment: compounds binding concanavalin A lectin – biochemical, small-molecule microarray, Alexa647 label, 635 nm, artefact control for SMM control protein annotation, primary screen (AID 1127); conditions: ConA-A647 binding fluorescence, higher = more signal;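 further: z combines 667 nm emission intensity with signal-to-noise across three replicate slides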
Chain of Concanavalin-A (Canavalia ensiformis) (P02866 whole entry, looked up): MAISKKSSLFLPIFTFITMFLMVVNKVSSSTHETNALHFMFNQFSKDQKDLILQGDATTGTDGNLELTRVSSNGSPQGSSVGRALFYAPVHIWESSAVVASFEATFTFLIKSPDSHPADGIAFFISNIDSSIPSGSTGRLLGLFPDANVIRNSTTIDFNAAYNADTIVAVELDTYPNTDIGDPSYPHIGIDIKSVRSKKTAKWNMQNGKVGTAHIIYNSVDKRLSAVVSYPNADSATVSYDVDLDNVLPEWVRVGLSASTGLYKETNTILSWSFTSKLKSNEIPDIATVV

Chain of Albumin (Bos taurus) (P02769 whole entry, looked up): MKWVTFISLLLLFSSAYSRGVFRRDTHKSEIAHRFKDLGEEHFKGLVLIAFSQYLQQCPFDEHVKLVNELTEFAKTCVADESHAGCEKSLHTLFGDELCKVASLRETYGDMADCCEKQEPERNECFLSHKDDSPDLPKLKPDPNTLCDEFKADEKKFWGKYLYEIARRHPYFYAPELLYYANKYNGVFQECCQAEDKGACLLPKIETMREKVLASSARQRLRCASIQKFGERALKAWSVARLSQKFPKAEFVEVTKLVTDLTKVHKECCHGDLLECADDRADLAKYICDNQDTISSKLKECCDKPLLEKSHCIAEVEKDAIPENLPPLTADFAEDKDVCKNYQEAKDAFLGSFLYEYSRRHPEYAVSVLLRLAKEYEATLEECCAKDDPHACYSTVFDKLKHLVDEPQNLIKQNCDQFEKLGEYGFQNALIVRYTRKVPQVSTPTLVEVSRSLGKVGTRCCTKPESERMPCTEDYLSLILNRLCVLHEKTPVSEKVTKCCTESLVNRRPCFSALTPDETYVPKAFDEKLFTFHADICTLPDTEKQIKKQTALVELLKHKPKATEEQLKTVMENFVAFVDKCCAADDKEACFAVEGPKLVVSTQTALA

SMILES	composite z-score (Albumin (Bos taurus))	composite Z-score [1]	composite z-score [2]	composite z-score [3]	composite z-score [4]	composite z-score [5]	composite z-score [6]	composite z-score (Sam68 (KHDRBS1))	composite z-score [7]	composite z-score [8]
C=CC[C@@]1(C(=O)NCC(O)CO)N=C(c2ccc(OCCCO)cc2)O[C@@H]1c1ccccc1N=[N+]=[N-] (stereo not given in full)	1.04	0.338 (inactive)	0.266	0.0007	0.778	3.7	1.02	0.931	-0.982	0.97
C=CC[C@@H](OC(=O)Nc1ccc(OC)cc1)c1ccc(O)c2ccccc12	0.32	0.786 (inactive)	0.278	-0.133	0.349	1.53	-0.09	1.3	1.34	0.913
COCCOC(=O)N1C(=O)[C@@]2(c3cc(C#CC4=CCCCC4)ccc31)[C@H](C(=O)NC[C@H](O)c1ccccc1)[C@H]1C(=O)O[C@H](c3ccccc3)[C@H](c3ccccc3)N1[C@@H]2c1ccc(O)cc1	0.112	0.0886 (inactive)	0.184	0.103	0.521	0.824	0.992	1.29	1.12	1
C=CCC(OC(C)=O)[C@@H]1[C@@H](N(Cc2ccc(-c3ccccc3)cc2)C(=O)Cc2ccc(F)cc2)c2cc(OCCCO)ccc2N1C(=O)c1ccc2ccccc2n1 (stereo not given in full)	0.59	-1.01 (inactive)	0.0653	-0.0796	-0.161	0.164	0.0508	-0.0112	0.255	-0.526
C=C(CCCC)C(=O)CC[C@H](OC(=O)c1cccnc1)c1cccc(OCCO)c1	-0.39	0.087 (inactive)	-0.0242	-0.14	0.771	-0.112	0.0948	0.269	0.225	-0.106
O=C/C=C/c1ccc2c(c1)OCO2	-0.776	0.16 (inactive)	-0.0883	-0.109	-0.0937	-0.408	1.57	0.256	1.11	0.176
COC(=O)[C@@]1(Cc2ccc(OC)cc2)[C@H]2c3cc(C(=O)N4CCCC4)n(CCc4c[nH]c5cc(F)ccc45)c3C[C@H]2CN1C(=O)c1ccccc1	0.957	-0.0378 (inactive)	0.127	0.0064	0.714	3.24	0.959	1.29	-0.703	0.871
C=CCOC(=O)[C@H]1[C@@H]2C(=O)O[C@@H](c3ccccc3)[C@@H](c3ccccc3)N2[C@@H](c2ccc(OCCOC(=O)[C@@H]3C[C@@H]4C(=O)N5CCC[C@H]5C(=O)N4[C@@H]3c3ccc(O)cc3)cc2)[C@]12C(=O)Nc1ccccc12	-0.854	0.0088 (inactive)	0.299	-0.104	0.268	1.36	0.261	1.33	1.03	0.93
C=CCNC(=O)[C@@H]1[C@H]2C(=O)O[C@H](c3ccccc3)[C@H](c3ccccc3)N2[C@H](c2ccc(OCCO)cc2)[C@@]12C(=O)Nc1ccccc12	0.507	-0.551 (inactive)	0.0773	-0.157	0.692	1.91	0.262	1.29	0.228	1.11
O=C1O[C@H](c2ccccc2)[C@H](c2ccccc2)N2[C@H]1[C@@H](C(=O)NC[C@H](O)c1ccccc1)[C@]1(C(=O)Nc3ccc(C#CCCO)cc31)[C@H]2c1ccc(O)cc1	-0.746	1.33 (inactive)	-0.0259	-0.14	-0.702	0.155	1.11	-0.317	-0.316	-0.743
Cc1ccccc1C(O)C1C=CC2C(=O)N(C)C(=O)C2N1N1CCCCC1 (stereo not given)	0.992	-0.118 (inactive)	0.36	0.21	0.793	2.92	0.996	1.32	0.642	1.09
O=C1OCCC=C[C@H]2OC34C=CCN(c5ccc6ccccc6c5)C(=O)[C@H]3N(CCCCCO)C(=O)[C@@H]4C12 (stereo not given in full)	0.388	1.1 (inactive)	-0.0647	-0.0443	0.897	2.11	0.859	-0.222	0.254	-0.119
COc1ccc(C#Cc2ccc3c(c2)[C@]2(C(=O)N3)[C@H](C(=O)NC[C@H](O)c3ccccc3)[C@H]3C(=O)O[C@H](c4ccccc4)[C@H](c4ccccc4)N3[C@@H]2c2ccc(OCCO)cc2)cc1	0.265	0.53 (inactive)	0.196	-0.125	0.357	1.97	0.635	1.33	0.473	1.17
CCOC(=O)C[C@H]1[C@H](OC(=O)c2ccc(-c3ccccc3)cc2)[C@@H](NC(=O)c2ccc(-c3ccccc3)cc2)c2cc(OCCCO)ccc2N1C(=O)Cc1ccc(OC)cc1	0.225	-0.576 (inactive)	-0.0146	-0.125	-0.0968	0.589	-0.002	-0.316	-0.15	0.363
O=C(OCCF)C1=CCC(c2cccc(Cl)c2)O1 (stereo not given)	0.374	0.13 (inactive)	-0.191	-0.199	0.593	0.751	0.142	0.748	-0.165	0.532
CC(C)C(=C=CC[C@H](O)c1cccc(OCCO)c1)C[C@H](O)COCc1ccccc1	-0.0081	1.64 (inactive)	0.119	-0.0562	0.235	1.22	-0.125	0.166	-0.101	0.0514
CC(C)NC(=O)[C@@H]1c2ccccc2C(=O)N(Cc2ccccc2Cl)[C@H]1c1ccc(CO)cc1	0.07	0.757 (inactive)	-0.205	-0.121	0.651	1.29	0.661	1.03	-0.296	-0.0903

SMILES	composite z-score (Albumin (Bos taurus))	composite Z-score [1]	composite z-score [2]	composite z-score [3]	composite z-score [4]	composite z-score [5]	composite z-score [6]	composite z-score (Sam68 (KHDRBS1))	composite z-score [7]	composite z-score [8]
CC(c1ccccc1)C(O)C1C=CC2C(=O)NC(=O)C2N1Nc1ccccn1 (stereo not given)	0.183	0.239 (inactive)	0.0876	0.0012	0.531	0.954	0.398	1.1	0.407	0.901
O=C1OCC=C[C@H]2OC34C=CCN(c5ccc(Cl)cc5)C(=O)[C@H]3N(CCCCCCO)C(=O)[C@@H]4[C@@H]12 (stereo not given in full)	-0.95	0.276 (inactive)	-0.226	-0.148	0.978	0.568	0.688	-1.02	-1.03	-1.59
CCOC(=O)C[C@H]1[C@H](OC(=O)c2ccc(-c3ccccc3)cc2)[C@@H](NC(=O)c2ccc3ccccc3c2)c2cc(OCCCO)ccc2N1C(=O)Cc1ccc(OC)cc1	0.605	-0.608 (inactive)	-0.063	-0.11	-0.0752	0.484	0.188	0.41	-0.887	-0.101
CCOC(=O)[C@H]1C/C=C/C[C@H](C(=O)OCC)C(=O)O[C@H]2[C@@H](OC)O[C@H](CO)[C@@H](OC(=O)Nc3ccc4c(c3)OCO4)[C@@H]2OC1=O	0.783	0.622 (inactive)	0.0927	-0.0425	0.484	1.74	0.143	0.521	-0.384	0.468
CC=CC(O)C1C=CC2C(=O)N(c3ccccc3)C(=O)C2N1Nc1ccc(C(C)C)cc1 (stereo not given)	0.98	0.609 (inactive)	0.271	0.0751	0.641	3.26	0.3	1.3	0.0045	1.11
C=CCN1C(=O)[C@]2(O[C@H](CCO)[C@@H]([Si](C)(C)c3ccc(OC)cc3)[C@@H]2C)c2cc(NC(=O)[C@H](C)O)ccc21	0.851	1.31 (inactive)	0.0203	-0.0666	0.56	1.39	0.371	1.31	0.174	1.01
CC(C)c1ccc(NN2C(C(O)c3ccc(N(C)C)cc3)C=CC3C(=O)N(c4ccccc4)C(=O)C32)cc1 (stereo not given)	0.961	-0.343 (inactive)	0.432	0.0147	0.393	2.76	-0.161	1.29	-0.0118	1.16
CN(C)C(=O)[C@]1(CCC(=O)OC(C)(C)C)N=C(c2ccc(OCCCO)cc2)O[C@@H]1c1ccccc1N=[N+]=[N-]	0.934	0.155 (inactive)	0.374	-0.0985	0.719	3.15	0.964	1.31	-0.516	0.858
C[C@H]1NC(=O)[C@H](Cc2ccccc2)NC(=O)[C@@]23C(=O)N[C@@H](Cc4ccccc4)C2[C@H](C)[C@@]2(C)O[C@H]2C3/C=C/C/C=C\CNC1=O (stereo not given in full)	-1.45	0.572 (inactive)	-0.15	-0.118	-0.0479	-1.21	0.0584	-1.69	0.417	-1.44
O=C(O)[C@H]1C[C@H]2C(=O)NCC(=O)N2[C@H]1c1ccc(O)cc1	0.346	0.289 (inactive)	0.791	-0.0761	0.688	0.921	0.0741	0.0505	1.26	0.482
C=C[C@H](C)[C@@H](O)c1ccc(O)c2ccccc12	0.841	0.681 (inactive)	-0.191	0.291	0.493	0.165	0.361	-0.49	0.866	-1.04
O=C1N(CCS(=O)(=O)c2ccccc2)Cc2ccccc2C[C@]12N=C(c1ccc(OCCCO)cc1)O[C@@H]2c1ccccc1	-0.591	0.339 (inactive)	0.567	0.189	0.396	3.41	1.17	1.13	1.17	1.12
O=C(CCN1CCOCC1)c1cccc(O)c1	0.379	0.989 (inactive)	0.324	0.0292	0.634	0.973	0.629	0.922	1.48	0.767
CC(C)N1CC=CC23O[C@@H]4C=CCOC(=O)[C@@H]4[C@H]2C(=O)N(CCO)[C@@H]3C1=O (stereo not given in full)	-0.0355	0.604 (inactive)	-0.299	-0.14	0.9	1.29	-0.252	0.557	-1.59	-0.329
O=C1OCCC=C[C@H]2OC34C=CCN(Cc5ccccc5)C(=O)[C@H]3N(CCCO)C(=O)[C@@H]4C12 (stereo not given in full)	0.117	-0.241 (inactive)	-0.275	-0.164	0.897	0.0967	-0.322	-1.22	-0.229	-0.731
CCCNC(=O)[C@@H]1c2ccccc2C(=O)N(Cc2ccccc2)[C@H]1c1ccc(CO)cc1	-0.271	0.842 (inactive)	0.0631	-0.0715	0.202	1.1	-0.036	0.22	-0.592	1.01
